Measurements published in PubChem BioAssay (NCI).
This is part of a sample that, as a whole, favours compounds with a hit. Of some 83,000 tested, about 20% had one in any assay.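 Testing used 96-well plates and a 48-hour single-concentration exposure. Example: -40 means 40% of the starting cells died.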 Values without a mark were called inactive. Calls of active or inactive are those of the source. The calls were made as follows: active = growth percent below 10; inactive = the rest.

Tested on: DU-145 prostate
Assay: NCI-60 one-dose screen, 48 h (100 = growth as untreated, 0 = no growth, -100 = all killed)
Conditions: 10 µM unless noted

| Compound | growth |
| --- | --- |
| OCCCCc1nccc2c1[nH]c1ccccc12 | 114% |
| CCCn1nc(-c2ccccc2)c2c(-c3ccccc3)onc2c1=O | 104% |
| Cc1cc(N(CCCNc2ccnc3cc(Cl)ccc23)Cc2ccccn2)nc(N2CCCC2)n1 | 91.2% |
| C=C(C)[C@@H]1CC[C@]2(CN)CC[C@]3(C)[C@H](CC[C@@H]4[C@@]5(C)CCC(N)[C@@](C)(CO)[C@@H]5CC[C@]43C)[C@@H]12 (some centres undefined) | -38.1% (active) |
| COc1ccc(-n2ncn(CCCCCCn3cnn(-c4ccc(OC)cc4)c3=O)c2=O)cc1 | 101% |
| O=C(NC1CCOCC1)c1ccc2c(c1)CN(c1ncc(Cc3cccc(-n4cccn4)c3)s1)CC2 | 88.2% |
| C=C(CNCCc1ccc(O)cc1)[C@@H]1CC[C@]2(COC3CCCCO3)CC[C@]3(C)[C@H](CC[C@@H]4[C@@]5(C)CCC(NCCO)C(C)(C)[C@@H]5CC[C@]43C)[C@@H]12 (some centres undefined) | -91.9% (active) |
| Cc1c(C(=O)O[C@H]2[C@@H]3[C@H](C)CC[C@H]3[C@]3(C)O[C@@]2(C2CCCCC2)C[C@H]3OC(=O)CO)ccc2ccccc12 | 58.7% |
| COc1ccc(Oc2nc(Nc3ccc(N4CCCCC4)nc3)ncc2NC(=O)c2cc(OC)cc(OC)c2)cc1 | 40.7% |
| O=C(Oc1ccc[nH]c1=O)c1cc([N+](=O)[O-])cc([N+](=O)[O-])c1 | 123% |
| Cc1cc(N2CCCCC2)nc(N(CCNc2ccnc3cc(Cl)ccc23)Cc2ccccn2)n1 | 61.9% |
| CCCCOc1ccc(NC(=O)n2nc(N=NN(C)C)c3ccc(Cl)cc32)cc1 | 106% |
| O=C1NN(C(=O)c2ccc(O)cc2)C(c2ccccc2)=N/C1=C\c1cn(-c2ccccc2)nc1-c1ccccc1 | 92% |
| COC(=O)/C(=C\c1ccc(OC)cc1)C(=O)N1c2ccccc2Sc2ccccc21 | 78.5% |
| COc1ccc(Oc2nc(Nc3ccc(N4CCOCC4)nc3)ncc2NC(=O)c2cc(OC)cc(OC)c2)cc1 | 89.6% |
| NC(=O)c1c(NC(=O)c2ccc(C(F)(F)F)cc2Cl)sc2c1CCC(=O)C2 | 18.9% |
| O=C(NCCOCCOCCOCCNC(=O)c1cc2c(o1)C(=O)c1ccccc1C2=O)NC12CC3CC(CC(C3)C1)C2 | -96% (active) |
| COC(=O)c1ccc(CSc2nnc(-c3ccncc3)o2)cc1 | 114% |
| CCCc1nc2ccccn2c1Nc1ccc(C(=O)NO)cc1 | 88.3% |
| Fc1ccc(Nc2ccc3cc(OCCCN4CCOCC4)ccc3n2)cc1F | 64.2% |

| Compound | growth |
| --- | --- |
| C=C1c2c(C)nn(-c3ccc(S(N)(=O)=O)cc3)c2N(C)C23CC1C1(C)c4c(C)nn(-c5ccc(S(N)(=O)=O)cc5)c4N(C)C(C)(CC12)C3 (centres undefined) | 43.6% |
| C=C1c2c(C)nn(-c3ccc(NC(C)=O)cc3)c2N(C)C23CC1C1(C)c4c(C)nn(-c5ccc(NC(C)=O)cc5)c4N(C)C(C)(CC12)C3 (centres undefined) | 46.8% |
| C[C@@H]1CC[C@@H]2[C@@H]1[C@H](OC(=O)c1ccc3ccccc3c1)[C@]1(C3CCCCC3)C[C@@H](OC(=O)CO)[C@@]2(C)O1 | 72.1% |
| CC(C)(C)c1ccc(C(=O)Nc2sc3c(c2C(N)=O)CCC(=O)C3)cc1 | 24.7% |
| N=c1ccn2c(n1)OC1C(O)C(CO)OC12 (centres undefined) | 11.7% |
| NC(=Nc1ccc(N)cc1)C(N)=Nc1ccc(N)cc1 | 106% |
| COc1ccc(/C=C(\C#N)n2nnc3cc(F)c(F)cc32)c(OC)c1OC | 24.5% |
| C=C1c2c(C)nn(-c3ccc(O)cc3)c2N(C)C23C[C@@H]1C1(C)c4c(C)nn(-c5ccc(O)cc5)c4N(C)C(C)(C[C@H]12)C3 (some centres undefined) | 45% |
| CSc1ccc(Cl)c(C(=O)Nc2sccc2C(N)=O)c1 | 102% |
| C=C1c2c(C)nn(-c3ccc(N)cc3)c2N(C)C23CC1C1(C)c4c(C)nn(-c5ccc(N)cc5)c4N(C)C(C)(CC12)C3 (centres undefined) | 81.4% |
| CC(=O)Nc1ccc2c(c1)Cc1c(F)cccc1-2 | 102% |
| C=C(C)[C@@H]1CC[C@]2(CNCCO)CC[C@]3(C)[C@H](CC[C@@H]4[C@@]5(C)CCC(N)[C@@](C)(CO)[C@@H]5CC[C@]43C)[C@@H]12 (some centres undefined) | 10.3% |
| Cc1cnc(Nc2ccc(OCCN3CCCC3)cc2)nc1NCc1ccco1 | 83.8% |
| Cc1cc(N(CCCNc2ccnc3cc(Cl)ccc23)Cc2ccccn2)nc(N2CCOCC2)n1 | 113% |
| C=C(CNCCc1ccc(O)cc1)[C@@H]1CC[C@]2(COC3CCCCO3)CC[C@]3(C)[C@H](CC[C@@H]4[C@@]5(C)CCC(N)C(C)(C)[C@@H]5CC[C@]43C)[C@@H]12 (some centres undefined) | -88.9% (active) |
| Clc1ccc2c(NCCCN3CCN(c4nc(-n5ccnc5)nc5ccccc45)CC3)ccnc2c1 | 93.3% |
| Cn1c(NCCc2ccc(O)c(O)c2)nc2c1c(=O)n(Cc1ccc(Cl)cc1)c(=O)n2C | 87.3% |
| CCN(CC)N=Nc1nn(C(=O)Nc2ccc(Cc3ccccc3)cc2)c2ccc(Cl)cc12 | 70.5% |
| COC(=O)c1ccc2oc(NC(=O)c3ccc(N4CCOCC4)c([N+](=O)[O-])c3)nc2c1 | 102% |
